Records with an inconclusive call do not appear. Entries that show only a call come without a potency. The source made the active and inactive calls. The call rests on the fitted dose curve; in most records, active means well fitted inhibition curve with a large enough effect; inconclusive means small, poorly fitted or top-dose-only effect; inactive means no such curve, though single readings can be large or run the other way.

The subject of the experiment is Zika virus NS2B-NS3 protease (linked construct). Put plainly: Primary screen NINDS Rhodamine qHTS for Zika virus inhibitors (AID 1347160). Further: nearly all actives have a fitted effect of over 55% in size. The conditions noted are these: purified NS2B-NS3 protease, Rhodamine110 substrate fluorescence; series mostly up to 33.1 µM. In a few lines: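 Enzyme (25 nM, linked NS2B-NS3) was preincubated 15 min with compound in 10 mM Tris-HCl pH 8.0, 0.01% Tween 20. Rhodamine110 substrate (1.5 microM) was then added and fluorescence read at start and after 15 min.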
Regarding `C=CCC1=C[C@]2(OC)[C@H](C)[C@@H](c3ccc(OC)c(OC)c3)O[C@]2(OC)CC1=O`, the Potency entry was “inactive”.

With `CC(=O)O[C@@]1(C)[C@@H]2CC(=C(C)C)C(=O)C[C@@]2(C)CC[C@H]1OC(=O)C1(C)OC1C` (some centres undefined), the Potency entry was “inactive”.

Turning to `C[C@@H]1O[C@@H](O[C@H]2[C@H](OC(=O)[C@]34CCC(C)(C)C[C@H]3C3=CCC5[C@@]6(C)C[C@@H](O)[C@@H](O[C@@H]7O[C@H](CO)[C@@H](O)[C@H](O)[C@H]7O)[C@@](C)(CO)C6[C@H](O)C[C@@]5(C)[C@]3(C)CC4)OC[C@H](O)[C@@H]2O)[C@H](O)[C@H](O[C@@H]2OC[C@](O)(CO)[C@H]2O)[C@H]1O[C@@H]1OC[C@@H](O)[C@H](O[C@H]2O[C@H](C)[C@@H](O)[C@H](O)[C@@H]2O)[C@H]1O` (some centres undefined), the Potency result was “inactive”.

With `CC1(C)CC[C@]2(C(=O)O[C@@H]3O[C@H](CO)[C@@H](O)[C@H](O)[C@H]3O)CC[C@]3(C)C(=CCC4[C@@]5(C)C[C@@H](O)[C@H](O)[C@@](C)(CO)C5[C@H](O)C[C@]43C)C2C1` (some centres undefined), the Potency entry was “inactive”.

Turning to `O=C(/C=C/c1ccc(O)cc1)OC[C@H]1O[C@H](O[C@@]2(CO)O[C@@H](CO)[C@H](O)[C@H]2O)[C@H](O)[C@@H](O)[C@@H]1O`, the Potency result was “inactive”.

Turning to `C=C(C)[C@@]1(O)C[C@@]2(C)C(=CC1=O)CC[C@@H](O)[C@@H]2C`, the Potency result is “inactive”.

As to `CC1=C2C(=O)C=C(CO[C@@H]3O[C@H](CO)[C@@H](O)[C@H](O)[C@H]3O)[C@@H]2[C@H]2OC(=O)[C@H](C)[C@@H]2[C@@H](O)C1`, the Potency result is “inactive”.

As to `Cc1cn(-c2cc(NC(=O)c3ccc(C)c(Nc4nccc(-c5cnccn5)n4)c3)cc(C(F)(F)F)c2)cn1`, the Potency entry is “inactive”.

Consider `NCCCCN(Cc1nc2ccccc2[nH]1)[C@H]1CCCc2cccnc21`, for which the Potency result is “inactive”.

Take `CC1(C)CC[C@]2(C(=O)O[C@@H]3O[C@H](CO)[C@@H](O)[C@H](O)[C@H]3O)CC[C@]3(C)C(=CCC4[C@@]5(C)CC[C@H](O[C@H]6O[C@H](CO)[C@@H](O)[C@H](O[C@@H]7O[C@H](CO)[C@@H](O)[C@H](O)[C@H]7O)[C@H]6O)C(C)(C)C5CC[C@]43C)[C@@H]2C1` (some centres undefined): the Potency result is “inactive”.

With `CCC/C=C1\OC(=O)C2=C1CCC(O)C2O` (centres undefined), the Potency result was “inactive”.

Consider `CCCCOc1nc(N)c2c(n1)N(Cc1cccc(CN3CCCC3)c1)CC(=O)N2`, for which the Potency result is “inactive”.

Consider `COC1OC(OC)C(O)(CCC2(C)C(C)CCC3(C)C2CC(O)C(O)C32CO2)C1O` (centres undefined), for which the Potency entry was “inactive”.

As for `COc1ccc(/C=C/C(N)=O)cc1OC`, the Potency result is “inactive”.

Take `COc1cc2c(cc1OC)N1C(=O)C[C@@]34C=CC[N@+]5([O-])CC[C@H]2[C@H](CC3)[C@@]145`: the Potency entry is “inactive”.

With `Cc1ccccc1N1CCN(S(=O)(=O)C[C@]23CC[C@H](C[C@@H]2NC(=O)[C@@H](N)CCS(C)(=O)=O)C3(C)C)CC1`, the Potency entry is “inactive”.

For `C=CC(C)(O)CC/C=C(\C)C(=O)O[C@@H]1[C@@H](O)[C@H](OC(C)(C=C)CC/C=C(\C)C(=O)O)O[C@H](CO)[C@H]1OC(=O)/C(C)=C/CCC(C)(O)C=C` (some centres undefined), the Potency entry was “inactive”.

Take `COC1OC(=O)C2=C1C1(C)CCCC(C)(C)C1CC2O` (centres undefined): the Potency entry is “inactive”.

As for `Cc1ncc(Cl)cc1NCc1ccc(C(=O)NC(CC2CCCC2)C(=O)NC2CC2)s1` (centres undefined), the Potency entry is “inactive”.

Consider `COC(=O)C1=COC(O[C@@H]2O[C@H](CO)[C@@H](O)[C@H](O)[C@H]2O)[C@@H]2[C@@](C)(O)[C@@H](OC(=O)/C=C/c3ccccc3)C[C@]12O` (some centres undefined), for which the Potency result is “inactive”.

Turning to `C=CC(C)(C)C12Nc3c(ccc4c3OC(C)(C)C=C4)C1(O)CC1C(=O)N3CCCC3C(=O)N12` (centres undefined), the Potency entry was “inactive”.

With `CCCCS(=O)(=O)NC(Cc1ccc(OCCCCC2CCNCC2)cc1)C(=O)O` (centres undefined), the Potency entry was “inactive”.

For `O=C(O[C@H]1[C@H](Oc2ccc(O)cc2CO)O[C@H](CO)[C@@H](O)[C@@H]1O)c1ccccc1`, the Potency result is “inactive”.

For `Cc1nc2cc(-c3cc(F)cc(C#N)c3)ccc2s1`, the Potency result is “inactive”.

For the molecule `CC(C)=CCC/C(C)=C/CO[C@@H]1O[C@H](CO[C@@H]2O[C@@H](CO)[C@H](O)[C@H]2O)[C@@H](O)[C@H](O)[C@H]1O`, the Potency entry was “inactive”.

Turning to H-DPPDPDRFYGMM-NH2, the Potency entry is “inactive”.

For `C=C1CCC2[C@](C)(CO)CCC[C@@]2(C)[C@@H]1CCC1=CCOC1=O` (some centres undefined), the Potency result is “inactive”.

As for `O=C(O)Cc1cn([C@@H]2O[C@H](CO)[C@@H](O)[C@H](O)[C@H]2O[C@@H]2O[C@H](CO)[C@@H](O)[C@H](O)[C@H]2O)c2ccccc12`, the Potency result was “inactive”.

For `NC(=O)[C@@H]1CC[C@H](c2ccc(OCc3ccccc3F)cc2)N1`, the Potency entry was “inactive”.

As for `Cc1c(O)cc2c(c1O)COC1(O)CCCOC21` (centres undefined), the Potency entry is “inactive”.

`O=C(c1c2ccccc2cc2ccccc12)N1CCC(N2CCC[C@@H](C(=O)N3CCOCC3)C2)CC1`: the Potency entry was “inactive”.

As for `CN(C)c1ccc(C2O[C@@H](c3ccccc3)C[C@H](c3ccccc3)O2)cc1` (some centres undefined), the Potency result was “inactive”.

With `CC(=O)OCC1OC(OC2COC(OC3COC(OC4C(OC5C(CO)OC(OC6CCC7(C)C(CCC8(C)C7CC=C7C9CC(C)(C)CCC9(C(=O)OC9OC(CO)C(O)C(O)C9OC9OCC(OC%10OCC(O)(CO)C%10O)C(O)C9O)C(O)CC78C)C6(C)C)C(O)C5O)OCC(O)C4O)C(O)C3O)C(O)C2O)C(OC(=O)/C=C/c2ccccc2)C(O)C1OC(C)=O` (centres undefined), the Potency entry is “inactive”.

On to `COC(=O)C1=COC(OC2OC(CO)C(O)C(O)C2O)C2C(C)CC(=O)C12O` (centres undefined), for which the Potency entry was “inactive”.

With `CC1(C)CC[C@]2(C(=O)OC3OC(CO)C(O)C(O)C3O)CC[C@]3(C)C(=CCC4[C@@]5(C)C[C@@H](O)[C@H](OC6OC(C(=O)O)C(O)C(O)C6O)C(C)(C)C5CC[C@]43C)[C@@H]2C1` (some centres undefined), the Potency result is “inactive”.

Take `Cc1cccc(-c2nn3c(c2-c2ccnc4ccc(C(N)=O)cc24)CCC3)n1`: the Potency result is “inactive”.

As to `OC[C@H]1O[C@@H](Oc2cc(O)cc(-c3cc4ccc(O[C@@H]5O[C@H](CO)[C@@H](O)[C@H](O)[C@H]5O)cc4o3)c2)[C@H](O)[C@@H](O)[C@@H]1O`, the Potency entry is “inactive”.

For `CC(=O)/C=C/[C@H]1[C@](C)(O)[C@@H](O)[C@H](O)C2C(C)(C)CCC[C@@]21C` (some centres undefined), the Potency entry is “inactive”.

Turning to `N#Cc1ccc(C2CCCc3cncn32)cc1` (centres undefined), the Potency entry is “inactive”.

These data come from PubChem BioAssay (NCATS).
